High-throughput results from PubChem BioAssay.
IL-1B inflam inh – inhibitors of inflammasome signaling (IL-1 beta secretion). AID 743279. activity change, % at 57.5 µM. 4.7% of 360,000 active. THP-1 LPS/ATP IL-1B secretion, AlphaLISA, 16 h; active compounds read low; in the data active means activity change below about -50%; inconclusive means mostly about -30% to -49%
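THP-1 cells pretreated 1 hr with compounds (up to 57.5 uM final), then stimulated with LPS (250 ng/mL final) plus ATP (1.25 mM final); secreted IL-1B measured by AlphaLISA after 16 hr, decreased signal indicating inhibition.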
TDP1 inh – blocks human tyrosyl-DNA phosphodiesterase 1 | Q9NUW8 | recombinant TDP1, AlphaScreen DNA substrate cleavage | Potency, µM (highest dose often 130 µM), inactives show top-dose activity change, negative = inhibition, actives largely listed as inhibitors | 0.28% of 350,000 active; further: potency means the concentration at half of the fitted maximal effect; nearly all actives have a fitted effect of over 40% in size
Target sequence (Q9NUW8 whole entry, looked up): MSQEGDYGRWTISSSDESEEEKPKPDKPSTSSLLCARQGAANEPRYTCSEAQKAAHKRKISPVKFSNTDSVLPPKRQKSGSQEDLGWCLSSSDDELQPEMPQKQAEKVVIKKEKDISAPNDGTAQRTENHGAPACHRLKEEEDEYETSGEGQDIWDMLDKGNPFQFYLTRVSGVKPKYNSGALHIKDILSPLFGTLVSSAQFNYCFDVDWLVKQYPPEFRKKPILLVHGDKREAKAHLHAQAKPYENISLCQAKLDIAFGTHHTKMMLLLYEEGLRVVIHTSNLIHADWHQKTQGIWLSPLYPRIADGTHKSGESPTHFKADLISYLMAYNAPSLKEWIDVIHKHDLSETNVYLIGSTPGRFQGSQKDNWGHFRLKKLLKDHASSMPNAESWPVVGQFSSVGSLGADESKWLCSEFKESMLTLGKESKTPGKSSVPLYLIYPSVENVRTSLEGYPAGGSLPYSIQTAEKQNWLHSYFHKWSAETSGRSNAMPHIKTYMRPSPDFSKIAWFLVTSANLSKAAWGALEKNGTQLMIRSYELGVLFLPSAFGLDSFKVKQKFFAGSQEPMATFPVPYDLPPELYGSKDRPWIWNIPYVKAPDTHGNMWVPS
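Steps: enzyme plus compound, 15 min RT; add biotin/phosphotyrosine-FITC oligonucleotide (15 nM final), react 5 min; add donor/acceptor beads (10 ug/ml final), 10 min; read AlphaScreen. Tdp1 at 1 nM final.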
TDP1 cell CPT – growth inhibition of DT40 Tdp1-/-;hTDP1 cells with camptothecin (screen for TDP1 inhibitors); AID 686979; chicken DT40 Tdp1-/-;hTDP1 cells + 20 nM CPT, ATP luminescence, 48 h; Potency, µM (series often up to 46.2 µM), for the others: top-dose activity change, negative = growth inhibition, usual class: inhibitors; 12% of 420,000 active; further: potency means the concentration at half of the fitted maximal effect; nearly all actives have a fitted effect of over 55% in size
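Chicken DT40 Tdp1-/- cells stably complemented with human TDP1 were seeded at 400 cells/well in medium containing 20 nM camptothecin, exposed to pin-transferred compounds, and grown at 37 °C for at least 48 hr. Viability was read as ATP luminescence.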
Giardia kill – Giardia lamblia killing | 0.15% of 340,000 active | activity change, % at 7.66 µM, hits read low | Giardia lamblia trophozoite viability | AID 540267; in the data active means activity change below about -80%; inconclusive means between about -30% and that limit;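 further: parasites exposed to compound for two days anaerobically before the ATP read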
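Luminescent ATP signal served as the viability read-out, measured 15-30 min after adding ATP detection reagent to trophozoites that had been incubated with compounds for 48 hrs at 37 deg C anaerobically at 100 cells/well.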
ELG1 repair inh – blocks ELG1-dependent DNA repair in HEK293T cells. HEK293T ELG1-luciferase reporter, luminescence, 16 h; DNA damage induced by 5-fluorouridine. Potency, µM (titrated, usually from 46.1 µM), without a hit: top-dose activity change, negative = inhibition, hits mostly inhibitors. 2.3% of 330,000 active; further: potency means the concentration at half of the fitted maximal effect; nearly all actives have a fitted effect of over 55% in size
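Reporter activity after DNA damage by 5-fluorouridine is monitored. Compound-treated cells incubate 16 hr at 37 °C, then ONE-Glo is added for 30 min before luminescence reading.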
DT40 TDP1 no CPT – qHTS for Inhibitors of human tyrosyl-DNA phosphodiesterase 1 (TDP1): qHTS in cells in absence of CPT | DT40 Tdp1-/- hTDP1 cells, no CPT, ATP luminescence, 48 h | Potency, µM (series often up to 46.2 µM), for inactives: at the highest dose activity change, negative = growth inhibition, most hits filed as inhibitors | 15% of 420,000 active | AID 686978, 2013; further: potency means the concentration at half of the fitted maximal effect; nearly all actives have a fitted effect of over 55% in size
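Camptothecin absent (DMSO only). Human TDP1-complemented DT40 knockout cells, 400 cells/well, 37 °C for minimum 48 hr; ATP measured via CellTiter-Glo, 30 min dark incubation, luminescence.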
* hit, by the source's call; [ ] = another dose, or the depositor's remark. Only some compounds are listed: those with a hit (about 19% of all), similar ones and a draw of the others. Unless noted, the call rests on the fitted dose curve; in most records, active means well fitted curve in the direction sought with a large enough effect; inconclusive means small, poorly fitted or top-dose-only effect, or another doubt; inactive means no such curve, though single readings can be large; an effect the other way counts as inactive or inconclusive. On the % scale 0 is the no-effect control and ±100 the full control effect.

`CCc1ccc(-n2c(=O)c3cccnc3n2CC(=O)Nc2cc(OC)ccc2OC)cc1` gave TDP1 inh 0%, TDP1 cell CPT inconclusive and DT40 TDP1 no CPT inconclusive.
CCn1c2ccccc2c2cc(NC(=O)c3ccc(C)c([N+](=O)[O-])c3)ccc21 was read as IL-1B inflam inh -26, TDP1 inh 4%, TDP1 cell CPT 5.8µM*, Giardia kill 4, ELG1 repair inh inconclusive and DT40 TDP1 no CPT 3.3µM*.
For CNc1nnc(SCC(=O)c2cc(C)n(C3CC3)c2C)s1 the results were IL-1B inflam inh -18, TDP1 inh 0%[56.1 µM], TDP1 cell CPT -15%, Giardia kill -26, ELG1 repair inh inconclusive and DT40 TDP1 no CPT inconclusive.
`COc1ccccc1C1CN(Cc2cn(C)nc2C)Cc2ccccc2O1` (centres undefined) gave TDP1 cell CPT 12%[9.04 µM] and DT40 TDP1 no CPT -28%.
O=c1oc2ccccc2cc1-c1csc(Cc2nc(-c3ccc(Cl)cc3)cs2)n1 was read as IL-1B inflam inh 8, TDP1 inh 3%, TDP1 cell CPT inconclusive, Giardia kill 10, ELG1 repair inh inconclusive and DT40 TDP1 no CPT 26µM*.
`O=C(c1ccc2c(c1)OCCO2)C1CCN(C(=O)Nc2ccc(F)cc2)CC1` gave IL-1B inflam inh 15, TDP1 cell CPT inconclusive, Giardia kill -10, ELG1 repair inh inconclusive and DT40 TDP1 no CPT 18µM*.
Screening O=C(N/N=C/c1ccc2c(c1)OCO2)c1ccc2c(c1)OCCO2 returned IL-1B inflam inh -8, TDP1 inh 3%, TDP1 cell CPT 16µM*, Giardia kill 10, ELG1 repair inh inconclusive and DT40 TDP1 no CPT inconclusive.
COc1cccc(/C=N/N2CCN(c3ccncc3S(=O)(=O)N3CCCCC3)CC2)c1 was read as IL-1B inflam inh -12, TDP1 inh 9%, TDP1 cell CPT inconclusive, Giardia kill 14, ELG1 repair inh -3% and DT40 TDP1 no CPT 2.6µM*.
Screening Cc1ccc(NC(=O)C2CC(=O)N(C(C)C)C2)cc1C (centres undefined) returned IL-1B inflam inh -65*, TDP1 cell CPT -15%, Giardia kill -27, ELG1 repair inh -20% and DT40 TDP1 no CPT -17%.
COc1cc(=O)n2c(c1C(=O)N(C)Cc1nonc1C)CCN(Cc1c(F)cccc1F)CC2 was read as TDP1 cell CPT 1% and DT40 TDP1 no CPT -13%.
CCCCC(=O)Nc1c(C(=O)N2CCN(c3ccccc3)CC2)oc2ccccc12 was read as TDP1 inh 11%, TDP1 cell CPT 15µM* and DT40 TDP1 no CPT 9.2µM*.
For Cc1c(Cl)cccc1NC(=O)Cn1c(=O)cc(C)c2c(C)nn(-c3cccc(F)c3)c21 the results were TDP1 inh 5%, TDP1 cell CPT 0% and DT40 TDP1 no CPT -20%.
Screening Cc1cccc(OCC(=O)Nc2ccc3c(c2)N(C)C(=O)c2ccccc2S3)c1 returned TDP1 inh 0%, TDP1 cell CPT 10µM* and DT40 TDP1 no CPT 10µM*.
Screening CCOC(=O)N1CCN(CC(O)COc2cc(C)cc(C)c2)CC1 (centres undefined) returned IL-1B inflam inh -8, TDP1 cell CPT 16%, Giardia kill 4, ELG1 repair inh 9% and DT40 TDP1 no CPT -9%.
`CCOC(=O)c1c(C)[nH]c(C(=O)OCC(=O)Nc2sccc2C(N)=O)c1C` gave IL-1B inflam inh -71*, TDP1 cell CPT 1.6µM*, Giardia kill -5, ELG1 repair inh inconclusive and DT40 TDP1 no CPT 2.1µM*.
For O=C(NCc1ccc2c(c1)OCO2)c1ccccc1Cl the results were IL-1B inflam inh -68*, TDP1 cell CPT -3%, Giardia kill -3 and DT40 TDP1 no CPT 3%.
For O=C1N(c2ccccc2)C[C@@H]2C[C@@H](c3cccs3)N3CCC[C@@]123 the results were IL-1B inflam inh -5, TDP1 inh -4%, TDP1 cell CPT -24%, Giardia kill -1, ELG1 repair inh inconclusive and DT40 TDP1 no CPT -28%.
Screening CC(C)N1CCc2c(sc(NC(=O)c3ccc(S(=O)(=O)N4CCOCC4)cc3)c2C#N)C1 returned IL-1B inflam inh -20, TDP1 inh -4%, TDP1 cell CPT 23µM*, Giardia kill -4, ELG1 repair inh 0% and DT40 TDP1 no CPT 21µM*.
For O=C(Nc1cccc(F)c1)C1CCCN(S(=O)(=O)c2ccccc2)C1 (centres undefined) the results were IL-1B inflam inh 2, TDP1 inh 0%, TDP1 cell CPT 18µM*, Giardia kill 8, ELG1 repair inh inconclusive and DT40 TDP1 no CPT inconclusive.
CN(C)CC(=O)Nc1ccc(S(N)(=O)=O)cc1 was read as IL-1B inflam inh 9, TDP1 inh 2%, TDP1 cell CPT -9%, Giardia kill 52, ELG1 repair inh 0% and DT40 TDP1 no CPT -4%.
`COc1cccc(NC(=O)CC(=O)Nc2ccc3nc4n(c(=O)c3c2)CCCCC4)c1` gave TDP1 inh -3%, TDP1 cell CPT 3% and DT40 TDP1 no CPT -8%.
`CC(C)CC(C(=O)NC(C)(C)C)N(Cc1cccs1)C(=O)c1snc(C(N)=O)c1N` (centres undefined) gave IL-1B inflam inh 8, TDP1 inh 0%, TDP1 cell CPT inconclusive, Giardia kill 9, ELG1 repair inh -12% and DT40 TDP1 no CPT -24%.
Cc1cccc(NC(=O)C2CCN(S(=O)(=O)c3c(C)noc3C)CC2)c1 was read as IL-1B inflam inh 16, TDP1 inh 0%, TDP1 cell CPT -2%, Giardia kill 6, ELG1 repair inh -2% and DT40 TDP1 no CPT 11%.
CCOc1ccc2nc(S(=O)(=O)NC(=O)C3(C)CCN3C(=O)CCc3cccs3)sc2c1 (centres undefined) was read as IL-1B inflam inh 54, TDP1 cell CPT 7% and DT40 TDP1 no CPT -2%.
O=C(c1cccc(F)c1)N1CCC2(CC1)CN(c1ccccn1)C2 was read as TDP1 cell CPT 15µM* and DT40 TDP1 no CPT inconclusive.
`O=C(Nc1nnc(-c2ccc3c(c2)OCCO3)o1)C1CCCCC1` gave IL-1B inflam inh 21, TDP1 inh 5%, TDP1 cell CPT -28%, Giardia kill -16, ELG1 repair inh inconclusive and DT40 TDP1 no CPT inconclusive.
